# Pf Dd2 inh: inhibitors of Plasmodium falciparum Dd2 growth; P. falciparum Dd2 growth, SYBR Green, 72 h; 4.3% of 120,000 active; Potency, µM (top dose mostly 28.9 µM), most hits filed as inhibitors; active = well fitted inhibition curve with a large enough effect; also: nearly all actives have a fitted effect of over 65% in size
#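 Readout: SYBR Green fluorescence, 485 nm excitation, 535 nm emission, after ~16 h lysis at 37C. Before that, Dd2-infected red cells (2.5% hematocrit) grew 72 h with compound, 29 uM top final concentration.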
# A number is an active result; – = inactive; ! = not active in a repeat; [ ] = another dose, or the depositor's remark. Many of the other results were omitted from the sample, so hits are more common in it than they were.
SMILES,Pf Dd2 inh
Cc1cc(-c2cc3c(nc2-c2ccccc2)nc(C(=O)NC2CCN(C)CC2)n3C)ccn1,6.3µM
Cc1ccc2oc(=O)c3cnn(CC(=O)Nc4cccc(C(F)(F)F)c4)c3c2c1,1.12µM
Cn1ccc(NC(=O)C2(C)CCCc3cnc(NCc4ccccc4)nc32)n1 (stereo not drawn),–
CN1C(=O)CCC2(CNC(=O)c3nn(C)c4ccccc34)CCCC=C12 (stereo not drawn),–
CC(Sc1cn(CCNC(=O)c2ccccc2F)c2ccccc12)c1ccccc1 (stereo not drawn),–
O=C(NCCc1ccccn1)C1CN(S(=O)(=O)c2cccnc2)CC12CCCCC2 (stereo not drawn),–
COc1ccc(C(=O)N2C[C@@H]3C[C@H](C2)c2ccc(-c4ccc5ccccc5c4)c(=O)n2C3)cc1,–
CCCN1C(=O)Cc2cc(C(=O)NCc3ccccc3C(F)(F)F)ccc21,–
CCNC(=O)Nc1ccc(OCC(=O)NC(C)c2ccc(OC)c(OC)c2)nc1 (stereo not drawn),–
COc1ccc(CNC(=O)CC[C@H]2CNC(=O)[C@@H]3[C@@H](CCN3Cc3ccc(C(=O)O)cc3)N2C)cc1,–
CN(Cc1cccc(O)c1)C(=O)c1cc(COc2ccccc2F)[nH]n1,–
O=C1CS(=O)(=O)C2(C(=O)N(Cc3ccccc3Cl)c3ccccc32)N1c1ccc(F)cc1 (stereo not drawn),5.6µM
COc1cccc([S+](=O)([O-])N2CCC(c3nnc4n3C(C(=O)O)CC4)CC2)c1 (stereo not drawn),–
Cc1ccccc1-c1nccn2c(C3CN(Cc4ccc(O)cc4)C3)ncc12,11µM
CCCOC(=O)N1CCC(C(=O)Nc2cccc(-c3cccc(F)c3)c2)CC1,–
O=C1c2[nH]nc(-c3ccccc3O)c2C(c2cccc(OCc3ccccc3)c2)N1CCCO (stereo not drawn),11.2µM
COCCN1C(=O)C(CC(=O)NCCc2ccccc2)=C2CCCCC21 (stereo not drawn),–
Cn1cc(CN2C[C@H](C(=O)Nc3nccs3)C[C@@H]2c2cccc(C(F)(F)F)c2)cn1,–
COc1ccc(C(=O)N2[C@@H]3CC[C@H]2CC(NC(=O)c2ccc(F)cc2)C3)cc1OC (stereo partly drawn),–
CCOC(=O)c1ccc(Nc2cc(-c3ccccc3)nc(C)n2)cc1,–
COc1ccc2nc([C@H]3CCN(C4CCCCC4)C3)[nH]c2c1,–
COc1ccccc1-c1ccnc(N[C@H]2CO[C@H]3[C@@H]2OC[C@@H]3NS(=O)(=O)c2ccc(NC(C)=O)cc2)n1,–
COc1ccc(CNC(=O)N[C@H](Cc2ccccc2)C(=O)N2CCOCCNC(=O)CC2)cc1,–
Cc1ccccc1-c1nccc2c(=O)cc(N(C)C3CCOCC3)oc12,–
COc1cccc(NC(=O)C2CCCN(c3ncnc4onc(C)c34)C2)c1 (stereo not drawn),–
SMILES,Pf Dd2 inh
Cc1ccc(S(=O)(=O)Cc2noc([C@@H]3C[C@@H](O)CN3Cc3cccc(OC(F)(F)F)c3)n2)cc1,–
Cc1ccsc1CN1CCCC2(Cc3ccccc3CNC2=O)C1 (stereo not drawn),–
CN(C)[S+](=O)([O-])c1ccc2c(c1)OCCN(Cc1ccncc1F)C2,–
CCOC(=O)C1CCCN(S(=O)(=O)c2ccc3c(c2)oc(=O)n3C)C1 (stereo not drawn),–
COc1ccc(C2Nc3ccccc3-c3cc(C)nn32)cc1OC (stereo not drawn),–
COC1CCN(S(=O)(=O)N2C[C@H](c3ccc(C)o3)[C@@H](N)C2)CC1,11.2µM
COCCNc1ccc2nnc(-c3ccc(OC)cn3)n2n1,–
Cc1ccccc1CN1C(=O)c2ccccc2Sc2ccc(C(=O)N3CCCC3)cc21,–
COc1ccc(-c2nc(C(C)C)nc3c2CCN(C(C)=O)CC3)cc1,–
O=C(CCC1CCN(C(=O)c2ccccc2)CC1)Nc1ccccc1F,–
Cc1ccc2c(C)c(C(=O)NCC(c3ccc(Cl)cc3)N3CCOCC3)oc2c1 (stereo not drawn),–
COC(=O)c1ccc(NC(=O)C(=O)NCC(c2cccnc2)N2CCN(c3ccccc3)CC2)cc1 (stereo not drawn),–
O=C(c1cccs1)N1CCCCCC1c1nc(C2CC2)no1 (stereo not drawn),–
Clc1ccccc1C1(c2ccnc(NCc3ccccc3)n2)CCNCC1,4.5µM
Brc1ccc(CN2CCC(c3nc4ccncc4[nH]3)C2)cc1 (stereo not drawn),10µM!
COc1ccc(O[C@H]2COCCN(C(=O)c3ccc(C(F)(F)F)cc3)C2)cc1,–
Cc1ccc([S+](=O)([O-])N2CCC(c3nn(-c4ccc(F)cc4)c(=O)[nH]3)CC2)cc1,8.9µM
COc1ccc(/C=C\c2onc(C)c2S(=O)(=O)N2CCC(C(=O)Nc3cccc(OC)c3)CC2)cc1,8.91µM
CCN(CC)CCCNC(=O)CSc1nc2nc(C)c(Cc3c(F)cccc3Cl)c(C)n2n1,–
Cn1ccnc1CN1CCCC12CCN(c1ccc(C(F)(F)F)cn1)CC2,–
O=C(Nc1ccccc1)N[C@H]1[C@H](O)[C@@H](N2CCN(c3ccccc3)CC2)[C@@H]2OC[C@H]1O2,–
COc1ccc(N2C(=O)CCSC23C(=O)N(Cc2ccc(F)cc2)c2ccccc23)cc1 (stereo not drawn),–
CCOc1ccc(-c2nc3c(c(SCC(=O)Nc4ccccc4C)n2)Cc2ccccc2O3)cc1,–
CC(=O)Nc1ccc(C(=O)N2CCC3(CC2)CC(NC(C)=O)c2ccccc23)cc1 (stereo not drawn),–
O=C1c2cnc(-c3ccc(Oc4ccccc4)cc3)nc2OCCN1CC1CC1,2.8µM

# Screening data: PubChem, National Center for Advancing Translational Sciences (NCATS)
